# p-CIP stab down: p/CIP protein destabilization; F442A p/CIP-EGFP cells, EGFP fluorescence, 16 h; hit rate 0.01% among 290,000; AID 1984; Q05BA5; decrease of EGFP signal, % at 10 µM;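 active means EGFP signal decrease of at least 30% at 10 µM or well 3 SD below plate mean, unless failing retest; inactive means the rest, including hits failing retest or dose response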
# GASC-1 inh: inhibitors of human GASC-1 (JMJD2C) demethylase; hit rate 0.069% among 330,000; Q9H3R0; AID 2099; GST-JMJD2C(1-420) H3K9me3 demethylation, DELFIA europium; inhibition, % at 2.35 µM;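 active means more than half of a compound's replicate wells show inhibition beyond 50%, single wells judged on their own value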;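 further: signal counts dimethyl H3K9 product captured on neutravidin plate; 0% = median of DMSO wells and 100% = 0.3 times that DMSO median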
# GPR7 antagonist: blocks human GPR7 receptor signaling | GPR7-expressing cells, fluorescence antagonist assay | inhibition, % at 4.4 µM | hit rate 1.1% among 290,000 | AID 1861; in the data active means inhibition above about 16%, passing the limit was not always enough;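 further: cells stimulated with the agonist NPW; 0% = agonist with vehicle and 100% = vehicle without agonist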
# Target sequence (P48145 whole entry, looked up): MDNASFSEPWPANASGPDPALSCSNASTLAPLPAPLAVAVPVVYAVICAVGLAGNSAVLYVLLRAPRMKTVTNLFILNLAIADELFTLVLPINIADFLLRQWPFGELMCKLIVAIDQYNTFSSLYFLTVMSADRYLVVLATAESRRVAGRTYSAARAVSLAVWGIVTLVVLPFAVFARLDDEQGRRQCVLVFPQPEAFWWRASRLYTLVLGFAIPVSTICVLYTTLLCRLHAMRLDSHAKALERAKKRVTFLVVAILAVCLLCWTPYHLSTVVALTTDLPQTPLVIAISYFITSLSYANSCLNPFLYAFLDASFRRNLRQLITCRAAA
# VLA-4 inh: inhibition in a human VLA-4 binding assay; P13612; VLA-4 expressing cells, ligand binding flow cytometry; inhibition, % (about 7 µM as worked out from the volumes in the protocol); hit rate 0.2% among 330,000; in the data active means inhibition above about 50%
# GPR7 antag cf: human GPR7 antagonism, confirmation assay; shares compounds with GPR7 antagonist; GPR7-expressing cells, calcium fluorescence antagonist mode; inhibition, % at 4.4 µM; hit rate 52% among 2,400; in the data active means inhibition above about 24%;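 further: stimulated with the GPR7 agonist NPW; 0% = agonist plus vehicle and 100% = vehicle alone without agonist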
# MCHR1 antagonist: antagonizes human MCHR1, a GPR7 antagonist counter-screen | hit rate 62% among 2,400 | inhibition, % at 4.4 µM | shares compounds with GPR7 antagonist | AID 2148 | MCHR1-expressing cells, fluorescence antagonist assay; in the data active means inhibition above about 22%;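 further: 0% = vehicle with agonist and 100% = vehicle without agonist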
# * marks the source's active call; other numbers are inactive results; i = inactive; / = no result shown. Compounds with a hit are over-represented: about 1.2% of the library has one in this group of screens.
SMILES,p-CIP stab down,GASC-1 inh,GPR7 antagonist,VLA-4 inh,GPR7 antag cf,MCHR1 antagonist
CNc1ccc(Oc2nc([N+](=O)[O-])nn2C)cc1,-1.2,-33.0,-2.4,6.8,/,/
Cc1nn(-c2ccc(NC(=O)c3ccncc3)cc2)c(C)c1Cl,4.7,11.5,32.1*,3.4,52.5*,65.1*
Cc1onc(-c2ccccc2)c1C(=O)Nc1ncc([N+](=O)[O-])s1,-17.6,-3.1,26.7*,5.5,19.2,37.2*
Cc1ccc(Cl)cc1NC(=O)c1cc2ccccc2cc1O,-0.3,4.2,24.5*,4.3,54.5*,53.3*
CC(=O)Nc1ccc(S(=O)(=O)N2CCc3cc4c(cc3C2)OCCCO4)cc1,-8.6,23.2,28.8*,4.0,15.4,36.9*
COc1ccccc1NC(=O)COC(=O)c1cc(C)nc2ccccc12,/,2.7,/,-3.4,/,/
CCOc1cc(CNCCO)cc(Br)c1OCc1ccc(Cl)cc1,3.3,-13.5,53.6*,30.1,70.2*,78.0*
CC(C)(c1ccccc1)c1ccc(OCCN2CCOCC2)cc1,7.1,-8.1,37.4*,5.5,8.4,6.2
O=C(OCC(=O)N1CCCC1)c1ccc(OC(F)(F)F)cc1,-2.9,-0.7,-16.4,-2.8,/,/
COc1ccc(NC(=O)C2CC(=O)OC23CCCCC3)cc1 (stereo not drawn),1.5,13.5,-17.8,-21.0,/,/
Cc1nc(N2CCC(C)CC2)c2c(C)c(C(=O)Nc3cccc(C(F)(F)F)c3)sc2n1,7.0,0.9,25.0*,8.9,-29.3,-3.8
Cc1ccc(S(=O)(=O)Nc2cc(S(=O)(=O)N3CCCCC3)ccc2N2CCOCC2)cc1,-30.0,-1.1,32.5*,-12.6,-0.3,-0.2
Cc1ccc(CNC(=O)CCSCc2ccccc2C)cc1,-2.3,4.3,9.8,8.0,/,/
Cc1cc(OCCCC(=O)Nc2cccc(-n3cnnn3)c2)ccc1Cl,-6.9,-2.3,29.1*,-3.4,47.5*,81.7*
CC(O)CNCCCOc1ccc(Cl)cc1C(C)(C)C (stereo not drawn),1.2,4.4,21.3*,14.3,38.4*,45.5*
CCOC(=O)Cc1nnc(Nc2ccc(C(=O)NC)cc2)c2ccccc12,-6.4,4.6,-12.8,-3.8,/,/
COc1ccc(C(=O)COC(=O)c2cccc(-n3cnnn3)c2)c(OC)c1,/,0.1,/,-2.0,/,/
Clc1ccccc1Nc1ncnc2c1nnn2Cc1ccccc1,-2.2,1.2,33.6*,0.2,23.6,4.4
Cc1nn(CC(=O)NCCc2cccs2)c(=O)c2cc3ccccc3n12,5.2,-4.3,-5.5,-5.2,/,/
CCC1=C(OC(=O)N(CC)CC)N2C(=O)OC(=NCCc3c[nH]c4ccccc34)[C@]2(Cc2ccccc2)[C@H]2C1=CC[C@H]1C(=O)NC(=O)[C@H]12,9.8,0.1,/,-7.1,/,/
CCN(CCCn1c(SCC#N)nc2ccccc2c1=O)c1ccccc1,-12.2,5.8,4.4,13.3,/,/
O=C(O)CCC(=O)N1CCN(S(=O)(=O)c2ccc3ccccc3c2)CC1,-1.7,-5.5,0.1,2.1,/,/
COc1ccc(C(=O)N(C)Cc2ccc(C)o2)cc1OC1CCN(C(C)=O)CC1,1.0,19.0,23.2*,-4.1,1.1,36.3*
CC1CCC2(CC1)NC(=O)N(CC(=O)Nc1ccc3c(c1)CCC3)C2=O (stereo not drawn),-9.4,6.7,-3.8,3.1,/,/
O=C1COc2ccc(C(=O)COC(=O)Cn3cnc4ccccc43)cc2N1,11.1,17.9,24.2*,-14.3,-4.4,2.1
SMILES,p-CIP stab down,GASC-1 inh,GPR7 antagonist,VLA-4 inh,GPR7 antag cf,MCHR1 antagonist
O=C(C1CC1)N1CCN(c2nc3ccccc3s2)CC1,-5.8,-0.6,2.4,10.0,/,/
Cn1c(=O)oc2cc(S(=O)(=O)NCCC(=O)N3CCN(c4ccccc4F)CC3)ccc21,-5.5,-7.5,-3.0,8.9,/,/
COc1ccc(NC(=O)/C(Cl)=C(/Cl)S(=O)Cc2ccccc2Cl)cn1 (stereo not drawn),29.1,/,40.0*,/,76.2*,90.9*
O=C(Cc1ccccc1)NNS(=O)(=O)c1ccccc1[N+](=O)[O-],3.6,-5.9,-12.7,2.5,/,/
CCN1CCN(c2c(/C=C3\SC(=S)N(Cc4ccco4)C3=O)c(C)c(C#N)c(=O)n2C)CC1,-54.6,1.1,-6.8,-55.0,/,/
Cc1c(O)ccoc1=O,-14.2,-4.7,21.3*,-29.0,-0.8,-6.3
CCN1CCN(C2=CC3=CC(=C(C#N)C#N)CCC3CC2)CC1 (stereo not drawn),-807.6,/,59.7*,/,68.3*,91.3*
C[C@H]1CN(Cc2ccccc2)C(=O)[C@@H]1CC(=O)NCc1ccccc1,-8.6,-12.1,4.1,-3.7,/,/
Fc1ccc(CNCCC(Cc2ccccc2)c2ccco2)cc1 (stereo not drawn),-4.9,3.7,28.6*,13.7,43.8*,39.7*
CCCCC[C@@H]1C=C(C(=O)O)[C@H](c2ccc(Cl)c(Cl)c2)N1S(=O)(=O)c1ccc(C)cc1,/,3.4,/,42.4,/,/
CCN(CC(=O)NCc1ccc(Cl)cc1)C(=O)C1CCN(S(=O)(=O)c2ccc(OC)c(OC)c2)CC1,/,-1.2,/,9.0,/,/
CCC(C)NC(=O)c1cc2c(=O)[nH]c3ccc(C)cc3c2s1 (stereo not drawn),-0.8,-20.2,0.6,11.4,/,/
O=[N+]([O-])c1ccc(Sc2ncc3ccccn23)nc1,-7.0,-12.1,-1.0,6.7,/,/
Cc1ccc(S(=O)(=O)N/N=C/c2ccc(OC3CSC3)cc2)cc1,-9.9,-2.6,33.6*,19.7,89.4*,83.7*
Cc1cc(C)cc(C(=O)Nc2c3c(nn2C(C)(C)C)CS(=O)(=O)C3)c1,-3.4,-1.7,9.3,-6.5,/,/
CC(=O)OC1c2ccccc2C(=O)N1Cc1ccccc1 (stereo not drawn),-0.8,2.6,-2.2,-10.8,/,/
CCOc1ccc(NS(=O)(=O)c2ccc(C(=O)NCC3(N4CCCCC4)CCCCC3)cc2)cc1,4.6,2.3,58.2*,9.3,20.9,34.2*
C=CCn1c(N)cc(=O)nc1SC(C)C(=O)Nc1ccc(C(=O)OCC)cc1 (stereo not drawn),6.0,4.4,-15.0,-1.7,/,/
C=C1CCc2c([nH]c3ccc(OCC(C)C)cc23)C1=O,0.3,9.8,56.5*,29.4,91.3*,97.5*
CCc1ccc(Nc2n[n+](-c3ccccc3)c(-c3ccc(N(CC)CC)cc3)s2)cc1,-100.3,-0.8,62.0*,i,88.1*,83.4*
CC(C(=O)Nc1nccs1)c1ccc([N+](=O)[O-])cc1 (stereo not drawn),-1.1,-16.1,36.7*,-14.9,18.1,9.5
CCOC(=O)C1CCCN(S(=O)(=O)c2ccc(S(=O)(=O)N3CCCC3)cc2)C1 (stereo not drawn),/,i,/,-2.0,/,/
CCOC(=O)C1(CCOc2ccccc2)CCN(Cc2ccc(OC)c(COC)c2)CC1,-2.4,3.3,35.9*,10.9,35.6*,51.8*
Cc1ccc(Cl)cc1N1CCN(C(=O)c2ccc3c(c2)CCN3S(C)(=O)=O)CC1,-9.0,3.0,28.6*,-6.3,25.4*,16.8
Cc1cccc(C(c2c(C)nn(-c3ccccc3)c2N)c2c(C)nn(-c3ccccc3)c2N)c1,-2.9,-5.1,21.1*,12.7,21.0,12.1
COc1ccc(C=O)cc1CSc1nnc(COc2cccc3cccnc23)o1,0.6,10.0,24.5*,8.3,10.2,26.7*

# Source: PubChem BioAssay
